# Experimental data: ChEMBL document CHEMBL3988442, “University of Dundee, Small-Polar-MMV Screening Library” (2021)
# About 960 (1.5%) of roughly 66,000 compounds showed an effect of 50% or more. The sample as a whole holds a higher share of strong results than the screen did.
# Test system: Trypanosoma brucei
# Experiment: Trypanosoma brucei 72 hour study
# Format: functional, organism-based
# Design: scale not given: in the data most compounds retested in dose-response had high values
SMILES,"Percent Effect (30 µM, 30.03 µM) [%]","Percent Effect (30.3 µM, […]) [%]"
O=C(Cc1ccc(F)c(F)c1)NC1COc2ccccc2C1=O (configuration not stated),,53.93
Cc1n[nH]cc1CNC1(Cc2ccc(Br)cc2)CCCCC1,,80.83
COc1cccc(Cn2c(C3CCNCC3)cc3cccnc32)c1.Cl,,94.63
CC(C)NC(=O)Cn1ccc2c(Cl)cccc21,-29.64,
CC(C)Oc1cc(N2C[C@@H](C)O[C@@H](C)C2)nc(N)n1,,-11.25
Nc1ccc(C(=O)N2CCC(Oc3cccc(C(F)(F)F)c3)CC2)cn1,,54.87
Cl.Fc1cccc(F)c1Cn1c(C2CCCNC2)cc2cccnc21 (configuration not stated),,11.23
Cn1cc(CN2CCCC(CCc3ccccc3C(F)(F)F)C2)cn1 (configuration not stated),-18.52,
CCCN(Cc1cccnc1)C1CC(C)(C)NC(C)(C)C1.O=C(O)CC(O)(CC(=O)O)C(=O)O,,3.437
O=C1NCC2(CCCN(Cc3ccccc3F)C2)Oc2ccccc21 (configuration not stated),,-8.26
CCCc1noc(CS(=O)(=O)c2cccc(OC)c2)n1,,58.74
Cc1c[nH]nc1C1CCN(C(=O)Cn2cccn2)C1 (configuration not stated),,-30.39
CN(C)C(=O)[C@H]1C[C@H]2OCC[C@H]2N(Cc2ccc3ccccc3n2)C1.O=C(O)C(F)(F)F.O=C(O)C(F)(F)F,,-111.9
CN1CCCC[C@@H]2[C@H]1[C@@H](c1ccccc1)CCN2C(=O)c1ccccn1,,12.07
O=C1CN(C(=O)c2ccc(F)cc2)CC(O)CN1Cc1cccs1 (configuration not stated),,5.097
COc1cccc(-c2ccnc(C3CCNCC3)c2)c1,,-11.36
COC1CCN(C(=O)Cc2csc(-c3ccc(F)cc3)n2)CC1,,9.7
COCCN1C2(CCN(Cc3nccs3)C2)c2ccccc2S1(=O)=O.O=C(O)C(F)(F)F (configuration not stated),,-203.3
O=C(CN1CC(c2nc(Cc3ccccc3)no2)C1)NCC1CCCO1.O=C(O)C(=O)O (configuration not stated),,6.981
Cc1ccc(N2Cc3nc(=O)n(C(C)C)n3C2=O)cc1,-28.54,
